The text below walks through data of article PMC7862700, “An all-to-all approach to the identification of sequence-specific readers for epigenetic DNA modifications on cytosine”.

Common to all, as to assay: DAPPL (digital affinity profiling via proximity ligation, sequencing); 10 mM Tris-HCl pH 7.5, 50 mM NaCl, 1 mM DTT, 4% glycerol, room temperature, 30 min; GST-TFs on glutathione beads, 16-mer random dsDNA library, 0.1% formaldehyde crosslink after washing; high values mean tight binding
Assay [1] concerns the target T1, FLI1 (Homo sapiens, UniProt Q01543 1-452).
T1 sequence: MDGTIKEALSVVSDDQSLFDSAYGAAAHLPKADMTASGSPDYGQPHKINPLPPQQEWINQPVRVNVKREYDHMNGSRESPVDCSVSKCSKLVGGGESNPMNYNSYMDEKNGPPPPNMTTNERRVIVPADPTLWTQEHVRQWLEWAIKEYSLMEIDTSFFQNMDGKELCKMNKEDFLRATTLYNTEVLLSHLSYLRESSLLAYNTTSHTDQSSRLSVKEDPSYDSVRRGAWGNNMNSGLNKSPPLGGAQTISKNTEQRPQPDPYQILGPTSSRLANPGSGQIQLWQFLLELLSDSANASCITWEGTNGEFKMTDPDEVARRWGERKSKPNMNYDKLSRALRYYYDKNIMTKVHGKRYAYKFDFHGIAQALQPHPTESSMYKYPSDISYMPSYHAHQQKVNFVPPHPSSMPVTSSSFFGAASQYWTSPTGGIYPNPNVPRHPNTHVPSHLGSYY
The note with it: protein: recombinant; tags: N-terminal GST; dsDNA, one strand shown. In a few lines: (§1)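 The binding signal reported is, for every hexamer, its read frequency for a factor over its read frequency for the tag-only sample. Reads came from pools of yeast-expressed, GST-fused human transcription factors on glutathione beads, barcoded with DNA and mixed with that sample, which were incubated with 200 nmole of a random double-stranded 16-mer DNA library in Tris/NaCl/DTT/glycerol buffer at room temperature for 30 min. After washing, the pools were crosslinked with 0.1% formaldehyde, proximity-ligated with BsaI/T4 ligase for 1 h at 37 °C, PCR-amplified and sequenced on an Illumina NextSeq500.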

The target in assay [2] is T2, ELK1 (Homo sapiens, UniProt P19419 1-428).
T2 sequence: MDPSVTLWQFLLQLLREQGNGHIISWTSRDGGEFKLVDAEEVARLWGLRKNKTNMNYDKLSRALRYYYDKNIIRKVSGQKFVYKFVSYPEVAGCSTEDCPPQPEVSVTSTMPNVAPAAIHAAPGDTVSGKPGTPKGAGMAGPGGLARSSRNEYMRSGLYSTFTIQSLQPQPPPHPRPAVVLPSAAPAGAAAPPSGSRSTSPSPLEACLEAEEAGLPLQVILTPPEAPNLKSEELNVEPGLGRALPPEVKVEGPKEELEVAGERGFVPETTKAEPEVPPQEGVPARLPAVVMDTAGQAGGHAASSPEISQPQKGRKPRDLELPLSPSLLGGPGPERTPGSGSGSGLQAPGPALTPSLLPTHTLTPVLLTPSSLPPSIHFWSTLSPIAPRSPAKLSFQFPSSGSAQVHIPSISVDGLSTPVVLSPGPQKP
The note with it: protein: recombinant; tags: N-terminal GST; dsDNA, one strand shown. The gist of the method:
as §1

Assay [3] has as its target T3, GABPA (Homo sapiens, UniProt Q06546 1-454).
T3 sequence: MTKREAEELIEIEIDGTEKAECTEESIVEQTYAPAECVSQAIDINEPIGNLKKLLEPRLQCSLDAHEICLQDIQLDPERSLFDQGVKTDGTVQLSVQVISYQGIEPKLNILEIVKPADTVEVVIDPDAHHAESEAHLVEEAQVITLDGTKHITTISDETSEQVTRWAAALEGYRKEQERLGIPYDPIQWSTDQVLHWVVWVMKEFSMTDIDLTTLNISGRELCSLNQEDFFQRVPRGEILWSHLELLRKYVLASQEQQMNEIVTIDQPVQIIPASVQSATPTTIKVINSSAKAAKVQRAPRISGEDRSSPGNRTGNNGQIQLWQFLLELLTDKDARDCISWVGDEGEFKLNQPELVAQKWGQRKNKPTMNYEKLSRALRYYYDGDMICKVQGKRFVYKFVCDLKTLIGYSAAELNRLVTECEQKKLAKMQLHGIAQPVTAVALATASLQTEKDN
The note with it: protein: recombinant; tags: N-terminal GST; dsDNA, one strand shown. In a few lines: as §1

Assay [4] addresses T4, ERG (Homo sapiens, UniProt P11308 1-479).
T4 sequence: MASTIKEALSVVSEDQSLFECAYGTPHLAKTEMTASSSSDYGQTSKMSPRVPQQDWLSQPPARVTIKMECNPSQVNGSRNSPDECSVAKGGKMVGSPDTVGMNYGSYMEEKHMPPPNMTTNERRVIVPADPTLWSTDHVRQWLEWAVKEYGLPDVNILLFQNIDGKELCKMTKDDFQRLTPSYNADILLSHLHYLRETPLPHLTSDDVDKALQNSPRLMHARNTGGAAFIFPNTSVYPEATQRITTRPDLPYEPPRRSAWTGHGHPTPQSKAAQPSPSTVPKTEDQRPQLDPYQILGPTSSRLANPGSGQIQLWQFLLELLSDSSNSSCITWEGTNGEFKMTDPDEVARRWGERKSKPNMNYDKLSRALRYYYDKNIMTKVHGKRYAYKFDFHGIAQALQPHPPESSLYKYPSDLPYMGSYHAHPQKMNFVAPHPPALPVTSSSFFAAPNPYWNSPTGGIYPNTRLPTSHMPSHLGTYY
The note with it: protein: recombinant; tags: N-terminal GST; dsDNA, one strand shown. In a few lines: as §1

In assay [5] the target is ELF1 (Homo sapiens, UniProt P32519 1-619). The note with it: protein: recombinant; tags: N-terminal GST; dsDNA, one strand shown. The gist of the method: as §1
ELF1, sequence (P32519 whole entry): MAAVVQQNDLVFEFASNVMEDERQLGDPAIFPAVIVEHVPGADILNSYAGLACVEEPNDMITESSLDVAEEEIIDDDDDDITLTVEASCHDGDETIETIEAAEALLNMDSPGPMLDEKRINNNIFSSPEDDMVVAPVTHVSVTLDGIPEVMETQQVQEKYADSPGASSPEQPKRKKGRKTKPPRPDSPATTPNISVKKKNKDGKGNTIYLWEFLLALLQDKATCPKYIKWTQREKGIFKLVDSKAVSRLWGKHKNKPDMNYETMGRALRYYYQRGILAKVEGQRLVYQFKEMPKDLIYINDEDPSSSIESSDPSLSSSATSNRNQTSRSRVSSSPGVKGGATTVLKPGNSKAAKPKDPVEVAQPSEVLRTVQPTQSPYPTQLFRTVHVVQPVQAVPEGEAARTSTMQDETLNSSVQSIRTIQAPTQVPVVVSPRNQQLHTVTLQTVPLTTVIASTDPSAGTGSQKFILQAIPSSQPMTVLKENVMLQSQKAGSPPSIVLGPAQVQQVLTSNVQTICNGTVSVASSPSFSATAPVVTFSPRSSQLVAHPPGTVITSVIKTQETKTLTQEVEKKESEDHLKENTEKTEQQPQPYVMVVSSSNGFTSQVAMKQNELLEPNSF
Assay [6] addresses T5, EHF (Homo sapiens, UniProt Q9NZC4 1-300).
T5 sequence: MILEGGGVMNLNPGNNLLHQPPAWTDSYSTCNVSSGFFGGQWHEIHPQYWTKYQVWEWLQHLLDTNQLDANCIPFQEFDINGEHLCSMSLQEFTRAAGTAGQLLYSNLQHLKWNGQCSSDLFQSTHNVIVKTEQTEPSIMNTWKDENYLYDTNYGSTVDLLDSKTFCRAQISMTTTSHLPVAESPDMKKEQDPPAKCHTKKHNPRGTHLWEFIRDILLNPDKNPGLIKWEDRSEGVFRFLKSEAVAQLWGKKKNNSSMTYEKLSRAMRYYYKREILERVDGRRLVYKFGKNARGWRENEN
The note with it: protein: recombinant; tags: N-terminal GST; dsDNA, one strand shown. The gist of the method: as §1

Assay [7] addresses SPI1 (Homo sapiens, UniProt P17947 1-270). To be noted: protein: recombinant; tags: N-terminal GST; dsDNA, one strand shown. The gist of the method: as §1
Assay [8] deals with SPIB (Homo sapiens, UniProt Q01892 1-262). To be noted: protein: recombinant; tags: N-terminal GST; dsDNA, one strand shown. The gist of the method: as §1
SPIB, sequence (Q01892 whole entry): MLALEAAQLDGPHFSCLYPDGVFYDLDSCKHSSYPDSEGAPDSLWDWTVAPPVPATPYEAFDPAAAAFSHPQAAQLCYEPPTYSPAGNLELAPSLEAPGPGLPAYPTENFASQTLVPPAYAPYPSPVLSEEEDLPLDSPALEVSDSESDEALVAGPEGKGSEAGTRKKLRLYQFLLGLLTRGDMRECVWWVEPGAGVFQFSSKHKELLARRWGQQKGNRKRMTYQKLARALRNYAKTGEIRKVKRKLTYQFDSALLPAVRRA
The target in assay [9] is T6, ELK3 (Homo sapiens, UniProt P41970 1-407).
T6 sequence: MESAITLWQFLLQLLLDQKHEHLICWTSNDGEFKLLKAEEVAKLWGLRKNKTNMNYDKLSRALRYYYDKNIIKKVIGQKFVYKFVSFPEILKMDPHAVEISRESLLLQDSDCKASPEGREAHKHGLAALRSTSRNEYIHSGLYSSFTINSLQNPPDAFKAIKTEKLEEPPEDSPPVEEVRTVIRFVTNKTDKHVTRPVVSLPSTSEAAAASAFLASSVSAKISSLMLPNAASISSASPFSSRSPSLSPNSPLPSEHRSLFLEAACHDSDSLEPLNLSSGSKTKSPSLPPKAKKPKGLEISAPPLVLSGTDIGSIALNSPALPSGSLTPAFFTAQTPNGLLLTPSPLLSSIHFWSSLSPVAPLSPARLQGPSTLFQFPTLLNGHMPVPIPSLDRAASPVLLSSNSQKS
To be noted: protein: recombinant; tags: N-terminal GST; dsDNA, one strand shown. The gist of the method: as §1

The target in assay [10] is T7, FEV (Homo sapiens, UniProt Q99581 1-238).
T7 sequence: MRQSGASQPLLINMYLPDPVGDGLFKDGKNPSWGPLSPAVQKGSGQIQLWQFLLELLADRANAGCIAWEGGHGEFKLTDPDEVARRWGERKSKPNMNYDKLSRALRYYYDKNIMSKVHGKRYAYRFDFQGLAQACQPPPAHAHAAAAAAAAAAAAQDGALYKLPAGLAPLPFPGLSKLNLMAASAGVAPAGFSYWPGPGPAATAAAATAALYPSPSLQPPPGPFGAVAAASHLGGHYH
To be noted: protein: recombinant; tags: N-terminal GST; dsDNA, one strand shown. In a few lines:
as §1

Assay [11] concerns the target ETV5 (Homo sapiens, UniProt P41161 1-510). The note with it: protein: recombinant; tags: N-terminal GST; dsDNA, one strand shown. In a few lines:
as §1

In assay [12] the target is HSF1 (Homo sapiens, UniProt Q00613 1-529). To be noted: protein: recombinant; tags: N-terminal GST; chain copies: 3; dsDNA, one strand shown. In a few lines:
as §1

The target of assay [13] is T8, SPIC (Homo sapiens, UniProt Q8N5J4 1-248).
T8 sequence: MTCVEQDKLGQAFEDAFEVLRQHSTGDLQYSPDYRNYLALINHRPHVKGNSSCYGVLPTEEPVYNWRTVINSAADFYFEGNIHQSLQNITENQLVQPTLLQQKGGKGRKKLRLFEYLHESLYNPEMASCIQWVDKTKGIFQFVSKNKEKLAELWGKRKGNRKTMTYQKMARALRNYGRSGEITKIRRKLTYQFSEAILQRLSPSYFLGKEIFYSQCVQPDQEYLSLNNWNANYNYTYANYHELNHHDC
To be noted: protein: recombinant; tags: N-terminal GST; dsDNA, one strand shown. The gist of the method:
as §1

Assay [14] deals with ELF4 (Homo sapiens, UniProt Q99607 1-663). To be noted: protein: recombinant; tags: N-terminal GST; dsDNA, one strand shown. In a few lines:
as §1

Assay [15] addresses T9, ELK4 (Homo sapiens, UniProt P28324-2 1-405).
T9 sequence: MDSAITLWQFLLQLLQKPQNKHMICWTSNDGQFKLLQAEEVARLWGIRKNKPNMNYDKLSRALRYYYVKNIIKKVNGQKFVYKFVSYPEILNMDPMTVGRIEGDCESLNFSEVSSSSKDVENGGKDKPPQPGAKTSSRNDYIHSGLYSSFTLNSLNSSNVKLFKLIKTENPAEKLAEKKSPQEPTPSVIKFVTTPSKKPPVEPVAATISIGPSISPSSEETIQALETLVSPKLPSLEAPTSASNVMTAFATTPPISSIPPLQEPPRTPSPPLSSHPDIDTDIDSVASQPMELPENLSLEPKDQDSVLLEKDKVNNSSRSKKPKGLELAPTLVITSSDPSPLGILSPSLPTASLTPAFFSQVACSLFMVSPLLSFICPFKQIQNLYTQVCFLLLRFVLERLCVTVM
To be noted: protein: recombinant; tags: N-terminal GST; dsDNA, one strand shown. The gist of the method:
as §1

Assay [16] deals with T10, ELF3 (Homo sapiens, UniProt P78545 1-371).
T10 sequence: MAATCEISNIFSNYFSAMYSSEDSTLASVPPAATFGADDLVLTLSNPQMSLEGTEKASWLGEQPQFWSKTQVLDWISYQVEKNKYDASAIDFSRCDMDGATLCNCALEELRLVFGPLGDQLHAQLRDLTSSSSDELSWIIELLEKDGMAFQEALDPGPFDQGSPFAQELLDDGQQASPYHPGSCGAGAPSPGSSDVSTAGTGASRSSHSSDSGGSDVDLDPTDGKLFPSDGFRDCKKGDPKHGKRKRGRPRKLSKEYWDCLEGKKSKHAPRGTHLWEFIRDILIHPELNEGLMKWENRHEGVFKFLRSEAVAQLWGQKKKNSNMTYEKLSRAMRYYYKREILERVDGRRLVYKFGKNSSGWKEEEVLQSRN
The note with it: protein: recombinant; tags: N-terminal GST; dsDNA, one strand shown. The gist of the method: as §1

The target in assay [17] is CRX (Homo sapiens, UniProt O43186 1-299). The note with it: protein: recombinant; tags: N-terminal GST; dsDNA, one strand shown. The gist of the method: as §1
CRX, sequence (O43186 whole entry): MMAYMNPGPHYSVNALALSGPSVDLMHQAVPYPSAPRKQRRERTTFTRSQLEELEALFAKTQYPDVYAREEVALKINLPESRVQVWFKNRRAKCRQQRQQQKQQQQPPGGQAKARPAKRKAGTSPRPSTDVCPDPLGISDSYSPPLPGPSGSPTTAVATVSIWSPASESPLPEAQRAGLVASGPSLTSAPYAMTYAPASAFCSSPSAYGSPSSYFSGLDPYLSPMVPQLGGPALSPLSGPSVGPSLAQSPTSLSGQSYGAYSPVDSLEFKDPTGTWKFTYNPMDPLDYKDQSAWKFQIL
Assay [18] addresses ETV1 (Homo sapiens, UniProt P50549 1-477). The note with it: protein: recombinant; tags: N-terminal GST; dsDNA, one strand shown. The gist of the method:
as §1

ETV1, sequence (P50549 whole entry): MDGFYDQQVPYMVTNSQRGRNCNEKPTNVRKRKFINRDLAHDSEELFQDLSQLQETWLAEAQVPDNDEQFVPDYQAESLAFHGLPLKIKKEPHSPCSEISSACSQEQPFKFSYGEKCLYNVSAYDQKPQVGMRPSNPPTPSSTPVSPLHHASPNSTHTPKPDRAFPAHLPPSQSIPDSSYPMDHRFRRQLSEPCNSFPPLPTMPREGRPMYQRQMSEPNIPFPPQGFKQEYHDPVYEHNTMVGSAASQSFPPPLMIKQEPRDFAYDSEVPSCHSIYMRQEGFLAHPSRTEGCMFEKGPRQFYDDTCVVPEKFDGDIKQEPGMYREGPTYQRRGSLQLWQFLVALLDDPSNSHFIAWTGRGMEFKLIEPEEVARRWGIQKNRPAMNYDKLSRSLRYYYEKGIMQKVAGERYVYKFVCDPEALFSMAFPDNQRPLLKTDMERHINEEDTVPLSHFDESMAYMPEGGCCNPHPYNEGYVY
ELF4, sequence (Q99607 whole entry): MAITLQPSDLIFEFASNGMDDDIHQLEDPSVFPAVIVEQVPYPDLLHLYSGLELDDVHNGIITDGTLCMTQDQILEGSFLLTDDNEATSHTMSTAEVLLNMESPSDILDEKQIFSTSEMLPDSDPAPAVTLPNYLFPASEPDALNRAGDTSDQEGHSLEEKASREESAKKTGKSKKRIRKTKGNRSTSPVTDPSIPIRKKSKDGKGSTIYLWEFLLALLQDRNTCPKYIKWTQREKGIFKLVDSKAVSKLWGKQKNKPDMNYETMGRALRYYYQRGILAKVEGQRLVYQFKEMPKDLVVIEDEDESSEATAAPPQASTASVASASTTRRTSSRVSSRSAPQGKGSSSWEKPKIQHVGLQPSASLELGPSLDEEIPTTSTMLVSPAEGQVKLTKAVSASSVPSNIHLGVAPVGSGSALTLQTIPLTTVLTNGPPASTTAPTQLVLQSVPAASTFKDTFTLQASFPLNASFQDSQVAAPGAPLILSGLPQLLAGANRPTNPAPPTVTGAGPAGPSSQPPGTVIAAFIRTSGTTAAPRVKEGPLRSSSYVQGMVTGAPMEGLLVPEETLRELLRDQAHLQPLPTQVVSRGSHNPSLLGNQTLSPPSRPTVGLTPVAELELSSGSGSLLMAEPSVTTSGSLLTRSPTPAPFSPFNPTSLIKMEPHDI
ETV5, sequence (P41161 whole entry): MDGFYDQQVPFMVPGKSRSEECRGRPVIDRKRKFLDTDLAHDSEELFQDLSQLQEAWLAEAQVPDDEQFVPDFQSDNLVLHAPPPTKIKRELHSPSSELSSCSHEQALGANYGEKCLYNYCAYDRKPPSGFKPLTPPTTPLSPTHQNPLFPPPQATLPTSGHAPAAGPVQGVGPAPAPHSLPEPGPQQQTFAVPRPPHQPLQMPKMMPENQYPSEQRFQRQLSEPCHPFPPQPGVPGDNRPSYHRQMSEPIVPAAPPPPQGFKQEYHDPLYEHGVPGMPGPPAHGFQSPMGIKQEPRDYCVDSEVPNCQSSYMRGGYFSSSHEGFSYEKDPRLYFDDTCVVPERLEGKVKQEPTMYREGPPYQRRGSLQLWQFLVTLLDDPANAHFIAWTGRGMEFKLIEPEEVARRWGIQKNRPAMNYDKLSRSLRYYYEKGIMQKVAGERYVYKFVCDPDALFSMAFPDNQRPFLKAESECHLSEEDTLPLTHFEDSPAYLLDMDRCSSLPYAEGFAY
HSF1, sequence (Q00613 whole entry): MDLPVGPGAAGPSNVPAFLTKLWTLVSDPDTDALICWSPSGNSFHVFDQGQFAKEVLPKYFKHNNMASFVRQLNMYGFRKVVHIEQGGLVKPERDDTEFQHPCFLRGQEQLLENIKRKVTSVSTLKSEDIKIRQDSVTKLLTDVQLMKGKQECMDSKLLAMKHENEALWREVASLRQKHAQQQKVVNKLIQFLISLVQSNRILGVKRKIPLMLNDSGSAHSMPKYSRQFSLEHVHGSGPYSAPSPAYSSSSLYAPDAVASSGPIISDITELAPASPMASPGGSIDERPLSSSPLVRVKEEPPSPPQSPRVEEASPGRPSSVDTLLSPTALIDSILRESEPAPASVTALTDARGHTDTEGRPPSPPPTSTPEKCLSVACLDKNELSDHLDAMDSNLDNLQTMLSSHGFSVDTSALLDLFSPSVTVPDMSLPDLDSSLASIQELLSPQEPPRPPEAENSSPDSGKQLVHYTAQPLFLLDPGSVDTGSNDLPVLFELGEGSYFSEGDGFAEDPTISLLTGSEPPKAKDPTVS

Regarding GAATAT, the binding signal in assay [1] is 1.08 fold enrichment (6-mer frequency, TF over GST control); in assay [2] it was 1.08 fold enrichment (6-mer frequency, TF over GST control); in assay [3], 1.11 fold enrichment (6-mer frequency, TF over GST control); in assay [4] it was 1.04 fold enrichment (6-mer frequency, TF over GST control); in [5] it was 1.12 fold enrichment (6-mer frequency, TF over GST control); in [6], 1.04 fold enrichment (6-mer frequency, TF over GST control). Moreover, the binding signal in assay [7] is 1.08 fold enrichment (6-mer frequency, TF over GST control); in [8], 1.01 fold enrichment (6-mer frequency, TF over GST control); in assay [9] it was 1.12 fold enrichment (6-mer frequency, TF over GST control); in assay [10], 1.03 fold enrichment (6-mer frequency, TF over GST control); in assay [11], 1.07 fold enrichment (6-mer frequency, TF over GST control); in assay [12], 1.67 fold enrichment (6-mer frequency, TF over GST control). Moreover, the binding signal is 1.13 fold enrichment (6-mer frequency, TF over GST control) in assay [13]; 1.05 fold enrichment (6-mer frequency, TF over GST control) in [14]; 1.07 fold enrichment (6-mer frequency, TF over GST control) in assay [15]; 1.09 fold enrichment (6-mer frequency, TF over GST control) in assay [16]; 1.2 fold enrichment (6-mer frequency, TF over GST control) in [17]; 1.03 fold enrichment (6-mer frequency, TF over GST control) in [18].
